Assay outcomes deposited in PubChem by several laboratories.
Compounds with a hit are over-represented: about 2.2% of the library has one in this group of screens.
PLCb3 inh: blocks human PLC-beta3 enzyme activity | Q01970 | Purified PLC-beta3, fluorogenic substrate, fluorescence | inhibition, % at 12.2 µM | 0.18% of 370,000 active | AID 720704; in the data active means inhibition above about 11%;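 further: 0% = median of compound wells on plate and 100% = full blocker control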
PLC-gamma1 inh: inhibitors of human phospholipase C gamma1 | 0.84% of 370,000 active | inhibition, % at 12.2 µM | AID 720700 | purified PLC-gamma1, fluorogenic substrate, fluorescence
Cardio protect: myocardial damage modulation in H9c2 cells | H9c2 cardiomyocytes, H2O2 injury protection, ATPLite, 2 h | protection from H2O2 cell death, % at 20 µM | 0.63% of 360,000 active | AID 588492;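 active means compounds giving at least 50% protection of heart cells from peroxide-induced death in the single-dose screen, raw or plate-pattern-corrected value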;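 further: 0% = DMSO wells with peroxide and 100% = DMSO wells without peroxide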
FAS-TE inh: inhibitors of human fatty acid synthase thioesterase domain; P49327; recombinant FAS-TE, OMFH fluorogenic substrate, fluorescence endpoint; inhibition, % at 15 µM; AID 602261; 0.67% of 360,000 active;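 active means compounds whose normalised, plate-corrected inhibition of enzyme fluorescence in the single-dose primary screen is 50% or more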;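 further: 0% = DMSO with enzyme and 100% = substrate without enzyme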
PLCg1 ctr: inhibits human PLC-gamma1 in PLC-beta3 counter-screen. inhibition, % at 12.3 µM. 3.1% of 3,300 active. shares compounds with PLC-gamma1 inh. purified PLC-gamma1, fluorogenic substrate, fluorescence
PLCbeta3 conf: confirmation of human PLC-beta3 inhibitors; shares compounds with PLC-gamma1 inh; purified PLC-beta3, fluorogenic substrate fluorescence; inhibition, % at 12.3 µM; 1% of 3,300 active; in the data active means inhibition above about 11%
* marks the source's active call; other numbers are inactive results; · = not tested or not shown. Unless noted, no stated cut-off is given here; in the data, active means inhibition above about 9.5%; inactive means the rest.

SMILES	PLCb3 inh	PLC-gamma1 inh	Cardio protect	FAS-TE inh	PLCg1 ctr	PLCbeta3 conf
CC(C)C[C@H](NC(=O)c1[nH]cnc1C(=O)N[C@@H](C)C(=O)OC(C)(C)C)C(=O)OCc1ccccc1	3	6	-3	21	·	·
Cc1cc(C)nc(N/N=C/c2ccccc2OCc2ccc([N+](=O)[O-])cc2)n1	9	13*	11	9	0	1
Cc1cccc(-n2c(Cc3ccccc3)nnc2SCC(=O)N2CCOCC2)c1	4	14*	-2	-12	-5	-3
CC/C(Cc1ccccc1)=N/NC(=O)CNC(=O)c1ccc(Cl)cc1Cl	-1	11*	-1	1	-5	-2
COc1cccc(C(=O)NCCN2C(=O)S/C(=C/c3cccs3)C2=O)c1OC	-7	0	-8	8	·	·
Cc1cccc(C(=O)O/N=C(\N)c2ccc(Cl)cc2)c1	0	2	-16	3	·	·
COc1ccc(OC)c(S(=O)(=O)NCCCN2CCOCC2)c1	-2	12*	2	-9	-7	-1
CN1CCN(C(=O)c2ccc(CNS(=O)(=O)c3ccc(F)c(Cl)c3)cc2)CC1	-10	3	5	-6	·	·
CC1Cn2c(CCc3ccccc3)nnc2S1 (stereo unspecified)	-2	0	6	-6	·	·
COc1ccc(CC2CCOC2=O)cc1 (stereo unspecified)	3	10*	4	-7	-7	-1
COCC#Cc1ccc(CC[C@H]2O[C@H]3CC[C@@H](CO)O[C@H]3C[C@H]2n2cc(C(C)(C)O)nn2)cc1	-7	3	·	·	·	·
CCCC(=O)Nc1c(-c2ccccc2Cl)c(=O)c2ccccc2n1C	-1	13*	5	-4	-2	0
Cc1cc(C)c(OCCCCN(C)Cc2ccccc2)c(C)c1	1	13*	-3	6	-3	1
CCCCOC(=O)CSc1nc2c(c(=O)[nH]c(=O)n2C)n1C/C=C(\C)Cl	6	13*	10	-6	2	3
CCCC1CC(CSC(=N)N)OC1=O (stereo unspecified)	1	-1	16	-4	·	·
CCOC(=O)C1=CCN(S(=O)(=O)c2ccc(C)cc2)C1c1cccc(C)c1 (stereo unspecified)	3	3	-4	13	·	·
COc1ccc2c(c1)CCCC21NC(=O)N(CC(=O)N2CC(C)OC(C)C2)C1=O (stereo unspecified)	0	13*	0	-4	-1	-2
CC(C)C[C@H]1CN([C@@H](Cc2ccccc2)CN2CCC[C@H]2CN2C(=O)C(=O)NC[C@@H]2Cc2ccccc2)C(=O)C(=O)N1CC1CCCCCC1	2	2	·	·	·	·
O=C(Nc1ncc2c(n1)CC(c1ccccc1)CC2=O)c1ccco1 (stereo unspecified)	-1	-1	5	0	·	·
CCC(=O)Nc1ccc2c(c1)C(=O)N(C)[C@@H]1CC[C@@H](CC(=O)OC)O[C@H]1CO2	2	1	·	·	·	·
CC(C)CCNC(=O)NC(=O)COC(=O)CCN=C1NS(=O)(=O)c2ccccc21	-2	11*	-1	-2	-8	-1
CN(C)C(=O)CCc1nc(-c2ccc(C(C)(C)C)cc2)no1	5	12*	-22	-1	-8	-1
O=C(/C=C/c1ccco1)NC(=S)Nc1ccc(C(=O)O)cc1	-11	26*	-6	-4	17*	-7
COc1cccc(CO[C@H]2C=C[C@@H](c3ccccc3)O[C@@H]2COC(C)=O)c1	-1	-2	·	·	·	·
Cn1c(SCC(=O)NC2(C#N)CCCCC2)nnc1-c1cccnc1	-1	12*	8	-7	-8	-5
SMILES	PLCb3 inh	PLC-gamma1 inh	Cardio protect	FAS-TE inh	PLCg1 ctr	PLCbeta3 conf
Cn1c(=O)c2c(nc(CN3CCN(CCO)CC3)n2Cc2ccccc2Cl)n(C)c1=O	6	12*	20	2	-1	-1
Cc1cc(C)c(NC(=O)Nc2ccccc2)c(Cl)c1	13*	7	6	-8	-6	0
Cc1ccc(OCCCCNC(C)c2ccccc2)c(C)c1 (stereo unspecified)	-1	13*	4	-3	-3	1
COc1ccc(OCC(=O)OCC(=O)NC2CCCC2)cc1	-3	1	2	-5	·	·
N#C/C(=C\c1ccc(OCc2ccc(F)cc2)cc1)C(=O)Nc1cccc(C(=O)O)c1	8	10*	-9	43	-8	-12
Oc1ccc(C=NNC(=S)Nc2ccccc2)nc1	-24	-23	17	-6	·	·
